Laboratory results published in PubChem BioAssay.
Activity calls are given as the source filed them.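 The calls were made as follows, unless noted: active = fluorescence slope after compound addition differing from the mean of all screened samples at 99.7% confidence, in either direction; inactive = the rest.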

Experiments:
[1] = inhibitors of TNFa-induced NFkB p65 translocation, primary screen, imaging, HUVEC, MLSMR starter and 10KST1 sets (AID 438;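 active = inhibition above 20% together with a positive visual image hit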;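 also: compound added about 3h40 before a 20 min TNFalpha stimulation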;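 as to inhibition: signal is the nuclear over cytoplasmic p65 intensity ratio per well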); details: HUVEC TNFa-induced p65 nuclear translocation; cell count: measured here: nuclei count (cytotoxicity indicator), at 2.08 µM; inhibition: at 2 µM, stronger effect = higher value, 0% TNFa-plus-vehicle, 100% no-TNFa wells
[2] = inhibitors of mutant huntingtin aggregation, primary screen, imaging, exon1htt(103Q)mCFP cells, high-content imaging (AID 483;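 active = visual image review flags a hit and inhibition of aggregation exceeds 20%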;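 also: compound exposure lasted 3 days before fixation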;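 as to nuclei count: percent of the per-plate median nuclei count of sample wells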); details: exon1htt(103Q)mCFP cell line, aggregate imaging, at 2 µM; inhibition of aggregation: stronger effect = higher value; nuclei count: measured here: cell count, toxicity
[3] = inhibitors of E-selectin induction by TNFa, primary screen, imaging, HUVEC, immunofluorescence, MLSMR starter and 10KST1 sets (AID 487;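 active = visually confirmed hit in the image check and inhibition above 20%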;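 as to inhibition: signal is fraction of cell area covered by stained E-selectin grains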;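 as to nuclei count: 100% = median nuclei count of all wells on the same plate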); details: HUVEC TNFalpha-induced E-selectin immunofluorescence imaging, at 2 µM; inhibition: stronger effect = higher value; nuclei count: measured here: cell number, toxicity
[4] = target: Voltage-gated potassium channel subunit beta-2 (Rattus norvegicus) (UniProt P62483); assay: KvBeta enzyme negative modulators, primary screen, biochemical, NADPH fluorescence (AID 622;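 active = fluorescence slope higher than the sample average by over 3 SD, cut at about -0.22 in these data, passing the limit was not always enough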;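 also: slope of raw intensity against log time taken from 70 to 1610 s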); details: recombinant KvBeta, 4-cyanobenzaldehyde reduction, at 10 µM, stronger effect = higher value
[5] = target: Voltage-gated potassium channel subunit beta-2 (Rattus norvegicus) (UniProt P62483); assay: KvBeta positive modulators, primary screen, biochemical, NADPH fluorescence (AID 623;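 active = NADPH fluorescence slope more negative than the mean of all samples by about 3 SD, 99.7% confidence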;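 also: fluorescence intensity change per second fitted from 20 to 320 s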); details: Recombinant KvBeta, NADPH fluorescence decrease slope, 10 min; at 10 µM; stronger effect = lower value
[6] = target: Alpha-2C adrenergic receptor (Homo sapiens) (UniProt P18825); assay: modulators of alpha2C/GIRK thallium flux, primary screen, cell-based, HEK293 alpha2C/GIRK1/2 (AID 624); details: thallium flux BTC fluorescence, at 10 µM, actives lie on both sides;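 also: slope of fluorescence ratio to pre-addition baseline per second over 15 to 24 s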
[7] = inhibitors of Sendai virus-induced IRF3 signaling, primary screen, TLR/RLR signaling modifier project, cell-based, Sendai virus stimulus, luciferase, 10K MLSCN set (AID 602276;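 active = inhibition at or above 50% at 10 µM; inactive = inhibition below 50%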;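 also: firefly luciferase from ISG56 promoter only with Renilla not read in this screen; 0% = Sendai virus plus DMSO and 100% = medium plus DMSO without virus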); details: HEK293 RL24 IRF3 luciferase reporter, at 10 µM, stronger effect = higher value
[8] = inhibitors of poly I:C-induced TLR3 signaling, primary screen, cell-based, poly I:C stimulus, luciferase, 10K MLSCN set (AID 602277;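 active = inhibition of the reporter signal at or above 50%; inactive = inhibition below 50%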); details: HEK293-TLR3 RL24 IRF3 luciferase reporter, at 10 µM, stronger effect = higher value

Alpha-2C adrenergic receptor (Homo sapiens), sequence (P18825 whole entry, looked up): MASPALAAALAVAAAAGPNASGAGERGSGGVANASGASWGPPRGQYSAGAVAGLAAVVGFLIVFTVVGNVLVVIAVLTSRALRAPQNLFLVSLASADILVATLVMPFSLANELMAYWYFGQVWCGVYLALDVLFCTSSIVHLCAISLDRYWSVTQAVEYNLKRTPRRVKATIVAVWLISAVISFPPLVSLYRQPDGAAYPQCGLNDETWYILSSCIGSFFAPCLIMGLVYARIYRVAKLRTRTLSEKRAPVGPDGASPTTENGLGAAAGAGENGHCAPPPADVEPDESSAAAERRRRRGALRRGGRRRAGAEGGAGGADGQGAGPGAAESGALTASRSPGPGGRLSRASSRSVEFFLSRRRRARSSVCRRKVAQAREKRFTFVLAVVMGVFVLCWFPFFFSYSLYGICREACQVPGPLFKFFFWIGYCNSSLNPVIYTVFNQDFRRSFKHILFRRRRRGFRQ
Voltage-gated potassium channel subunit beta-2 (Rattus norvegicus), sequence (P62483 whole entry, looked up): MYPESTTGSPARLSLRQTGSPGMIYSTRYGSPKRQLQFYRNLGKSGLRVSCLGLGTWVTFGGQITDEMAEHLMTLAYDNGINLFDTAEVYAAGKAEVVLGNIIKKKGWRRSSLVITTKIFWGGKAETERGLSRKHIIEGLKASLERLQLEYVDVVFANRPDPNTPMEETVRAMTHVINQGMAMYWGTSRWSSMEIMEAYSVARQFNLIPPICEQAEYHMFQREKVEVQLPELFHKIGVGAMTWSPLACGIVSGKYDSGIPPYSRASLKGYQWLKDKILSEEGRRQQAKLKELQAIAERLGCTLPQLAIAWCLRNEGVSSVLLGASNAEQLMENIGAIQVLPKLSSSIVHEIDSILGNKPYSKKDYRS

SMILES	cell count [1]	inhibition [1]	inhibition of aggregation [2]	nuclei count [2]	inhibition [3]	nuclei count [3]	fluorescence slope [4]	NADPH fluorescence slope [5]	slope [6]	inhibition [7]	inhibition [8]
COc1ccc(CC(=O)NC2CCN(CC(=O)Nc3ccc4c(c3)OCCO4)CC2)cc1OC	635	-1.6% (inactive)	-5.8% (inactive)	88.5%	-29.5% (inactive)	111%	-0.428 (inactive)	-6.5e-06 (inactive)	0.00308 (inactive)	6.1% (inactive)	-5.8% (inactive)
O=c1oc2ccccc2c2nccnc12	410	2.1% (inactive)	2.2% (inactive)	104%	-5.2% (inactive)	107%	-0.456 (inactive)	-3.3e-05 (inactive)	0.00253 (inactive)	5.7% (inactive)	27.5% (inactive)
CCCN1C=CC(=C2C(=O)c3ccccc3C2=O)C=C1	418	2% (inactive)	16.6% (inactive)	44.6%	-7.6% (inactive)	111%	-0.377 (inactive)	-6.2e-05 (inactive)	0.00522 (inactive)	29.8% (inactive)	89.4% (active)
O=C(CSc1nnnn1C1CCCCC1)N1CCc2ccccc21	348	0.8% (inactive)	-13.7% (inactive)	101%	1.9% (inactive)	120%	-0.566 (inactive)	-4e-05 (inactive)	0.00388 (inactive)	9.99% (inactive)	-10% (inactive)
CC(C)Cc1nnc(NS(=O)(=O)c2ccc(Cl)cc2)s1	652	5.4% (inactive)	-9.3% (inactive)	112%	-21.2% (inactive)	112%	-0.541 (inactive)	4.8e-06 (inactive)	0.0081 (inactive)	12.6% (inactive)	27.6% (inactive)
COc1ccccc1N1CCN(C(=O)N2CCOCC2)CC1	683	-8.1% (inactive)	-2.9% (inactive)	100%	-80.8% (inactive)	107%	-0.417 (inactive)	-6.2e-05 (inactive)	0.00512 (inactive)	19% (inactive)	26.2% (inactive)
O=C(COc1ccccc1Cl)NCCCN1CCOCC1	458	5.4% (inactive)	0% (inactive)	117%	-11.3% (inactive)	126%	-0.509 (inactive)	-5.8e-05 (inactive)	0.00528 (inactive)	10.2% (inactive)	18.2% (inactive)
S=C(c1ccc(-c2cc(Cl)ccc2Cl)o1)N1CCOCC1	365	-10.4% (inactive)	-14% (inactive)	111%	-53.8% (inactive)	113%	-0.523 (inactive)	-6e-06 (inactive)	0.00341 (inactive)	21.6% (inactive)	8.92% (inactive)
Cc1cccc(C(=O)N2CCC(n3nnc4cc(F)ccc43)CC2)c1	695	-12.5% (inactive)	-26.4% (inactive)	101%	13.4% (inactive)	106%	-0.325 (inactive)	-2e-05 (inactive)	0.0067 (inactive)	5.99% (inactive)	6.27% (inactive)
COc1nnc(-c2ccc(C)c(S(=O)(=O)NCCO)c2)c2ccccc12	325	-2.7% (inactive)	11.7% (inactive)	75.4%	-17.6% (inactive)	95.3%	-0.424 (inactive)	1e-05 (inactive)	0.0039 (inactive)	1.8% (inactive)	28.9% (inactive)
C=CCOc1ccc(/C(CC)=N/O)c(OC)c1	387	15.3% (inactive)	-5.5% (inactive)	54.4%	-29.6% (inactive)	117%	-0.442 (inactive)	-3.1e-05 (inactive)	0.00515 (inactive)	-7.92% (inactive)	0.412% (inactive)
Cc1ccc(C)c(-n2c(CNC(=O)c3ccco3)nnc2SCC(=O)Nc2nnc(C)s2)c1	656	-6.4% (inactive)	20.8% (inactive)	99.5%	3.7% (inactive)	120%	-0.528 (inactive)	-3e-05 (inactive)	0.0063 (inactive)	14.2% (inactive)	36.2% (inactive)
CCOc1ccccc1C1NC(=O)NC(C)=C1C(=O)OC1CCCC1C (stereo not drawn)	686	2.9% (inactive)	-3.3% (inactive)	103%	13.9% (inactive)	99.1%	-0.488 (inactive)	-5e-05 (inactive)	0.00539 (inactive)	16.6% (inactive)	22.2% (inactive)
CCCCCOC(=O)C1=C(C)N(C)C(=O)NC1c1cc(Br)c(O)c(OC)c1 (stereo not drawn)	563	-9.9% (inactive)	-39.7% (inactive)	105%	25.8% (inactive)	105%	-0.624 (inactive)	5.7e-06 (inactive)	0.0067 (inactive)	1.53% (inactive)	21.1% (inactive)
CCN(CC)CCOC(=O)c1c(C)oc2ccc(O)cc12	418	11.9% (inactive)	-8.4% (inactive)	74.1%	30.6% (inactive)	106%	-0.5 (inactive)	-8e-05 (inactive)	0.00511 (inactive)	8.25% (inactive)	6.72% (inactive)
Cc1ccc(N2CCN(C(=O)c3ccccc3)CC2)c(C)c1	484	-0.5% (inactive)	1.9% (inactive)	100%	-70.1% (inactive)	106%	-0.413 (inactive)	-6.4e-05 (inactive)	0.00418 (inactive)	12% (inactive)	0.924% (inactive)
CCOC(=O)c1cccc(NC(=O)c2ccco2)c1	690	2.9% (inactive)	-3.3% (inactive)	100%	38.8% (inactive)	97%	-0.387 (inactive)	-6e-05 (inactive)	0.00541 (inactive)	-16.7% (inactive)	-83.6% (inactive)
COc1cc2c3c(c1)/C(=C1/SC(NC(C)=O)=NC1=O)C(=O)N3C(C)(C)C=C2C	381	-2% (inactive)	7.7% (inactive)	91.9%	-35.9% (inactive)	91%	-0.467 (inactive)	-2e-05 (inactive)	0.00288 (inactive)	18% (inactive)	16.3% (inactive)
Cc1noc(/C=C/N(C)C)c1S(=O)(=O)N1CCCC(C(=O)NCCC2=CCCCC2)C1 (stereo not drawn)	518	0.9% (inactive)	-2.1% (inactive)	105%	-25.3% (inactive)	115%	-0.548 (inactive)	-1.2e-05 (inactive)	0.00579 (inactive)	1.59% (inactive)	-0.365% (inactive)
O=C(COC(=O)CCC1CCCC1)Nc1ccc(Cl)cn1	429	-4.8% (inactive)	-13.9% (inactive)	115%	-27.8% (inactive)	108%	-0.345 (inactive)	-5.6e-05 (inactive)	0.00786 (inactive)	-6.45% (inactive)	3.24% (inactive)
CC(=O)C1=C(C)NC(SCSc2ccccc2)=C(C#N)C1c1cccnc1 (stereo not drawn)	472	-0.5% (inactive)	-6.8% (inactive)	87.9%	-33% (inactive)	121%	-0.475 (inactive)	-3e-05 (inactive)	0.00661 (inactive)	1.86% (inactive)	0.63% (inactive)
O=C(Cn1cc2c(n1)CCCCC2)N1CCc2ccccc2C1	670	12% (inactive)	15.4% (inactive)	88.6%	27.7% (inactive)	85.1%	-0.631 (inactive)	1.4e-05 (inactive)	0.0057 (inactive)	-16% (inactive)	-17.6% (inactive)
Nn1c(SCC(=O)Nc2ccc(F)cc2)nnc1-c1cccnc1	74	55.5% (active)	-0.3% (inactive)	111%	-112% (inactive)	108%	-0.397 (inactive)	-0.000146 (inactive)	0.00484 (inactive)	12.6% (inactive)	25.6% (inactive)
O=C(NC1CCCc2ccccc21)C1CCN(c2nnc(-n3cccc3)s2)CC1 (stereo not drawn)	686	-6% (inactive)	-12.1% (inactive)	116%	-65.3% (inactive)	114%	-0.583 (inactive)	-3e-05 (inactive)	0.00726 (inactive)	7.01% (inactive)	18.7% (inactive)
CCOc1cc(C(=O)NCc2ccncc2)cc(OCC)c1OCC	596	1.6% (inactive)	3.9% (inactive)	100%	-121% (inactive)	114%	-0.407 (inactive)	-4.6e-05 (inactive)	0.00658 (inactive)	7.46% (inactive)	18.3% (inactive)
COc1cccc(-c2cc(C(F)(F)F)nc(NCc3ccco3)n2)c1	449	1.7% (inactive)	28.6% (inactive)	97.3%	-25.2% (inactive)	94.3%	-0.469 (inactive)	-5.6e-06 (inactive)	0.00562 (inactive)	-7.28% (inactive)	19.1% (inactive)
COc1cccc(C2CC(=O)Nc3cc4c(cc32)OCCO4)c1OC(C)C (stereo not drawn)	556	1.9% (inactive)	7.2% (inactive)	119%	-18.7% (inactive)	104%	-0.497 (inactive)	-6e-05 (inactive)	0.00619 (inactive)	9.49% (inactive)	17.8% (inactive)
COc1ccc(CCNS(=O)(=O)c2ccc3oc(C(=O)O)c(C)c3c2)cc1OC	612	-11.4% (inactive)	3.9% (inactive)	107%	-32% (inactive)	114%	-0.444 (inactive)	6.2e-05 (inactive)	0.00543 (inactive)	12.5% (inactive)	21.9% (inactive)
